“And” between values parts separate entries of the source, which are not always exact repeats. Equal entries are not always repeated. About 79,000 compounds went through this panel and 15% of them were active in at least one assay; those are over-represented in the sample as a whole. Unmarked numbers belong to inactive results. The source made the active and inactive calls. Rule as the data show it: active = growth inhibition above about 70%; inactive = the rest.
Assay: NCI Yeast Anticancer Drug Screen. Data for the rad50 strain (AID 155);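 also: 0% = growth of vehicle-only cultures of the same strain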
Conditions: S. cerevisiae rad50 strain growth inhibition, stronger effect = higher value; at 50.0 µM unless noted
Procedure: Growth inhibition of yeast strains with defined genetic alterations is measured as a screen for potential anti-cancer activity. Selected strains with alterations in DNA damage repair or cell cycle control were exposed to compounds and growth inhibition was measured relative to vehicle treated controls. The strain used in this assay is rad50

Row | SMILES | growth inhibition
1 | NNC(=O)Cc1cccnc1 | -3.6%
2 | CCC(=O)C(C)=O | 16.9%
3 | CCOC(=O)[C@]12C3C=CC(C3)C1C(=O)C1OC12 (stereo not given in full) | -29%
4 | COc1cc(CC(=O)C(=O)O)ccc1O | 0.85%
5 | Cc1ccc(S(=O)(=O)N2C(=O)CCC2C(=O)O)cc1 (stereo not given) | -0.95%
6 | CCCCCCCCCCCC[N+](C)(C)C(C)Cc1ccccc1 (stereo not given) | 99.3% (active)
7 | Cc1cc(C)c(CC(=O)c2ccccc2)c(C)c1 | 0%
8 | Cc1cc(Nc2nnc(-c3cccnc3Oc3ccccc3)s2)ccc1Br | 1.25%
9 | c1ccc(-n2ncn[n+]2-c2ccccc2)cc1 | 6.55%
10 | CCC[n+]1nc2ccccc2c(=Nc2ccccc2[N+](=O)[O-])[n-]1 | 8.65%
11 | O=C1OC(c2ccccc2)=N/C1=C/C=C/c1ccco1 | -10.9%
12 | CC(C)=CC(=O)CNC(N)=S | 36.1%
13 | COc1cc2c3c([nH]c2c(OC)c1OC)CCN(Cc1ccccc1)C3 | -27.7%
14 | CCOC(=O)C(Cc1ccccc1)NC(=O)c1ccc(N=NN(C)C)cc1 (stereo not given) | -19.8%
15 | OC1(C2(O)CCCC2)CCCC1 | 14.1%
16 | COc1ccc(OC)c(NC(=O)CCCC(=O)C(C#N)c2ccc(CC#N)cc2)c1 (stereo not given) | -15.8%
17 | CCCCCCCCCCCCSCCSCCCCCCCCCCCC | 9.85%
18 | COc1ccc2nc3cc(Cl)ccc3c(Nc3ccccc3-c3ccccc3Nc3c4ccc(Cl)cc4nc4ccc(OC)cc34)c2c1 | 6.85%
19 | Cc1cccc(NC(=O)Nc2ccccc2Cl)n1 | 23.5%
20 | C=C1C(=O)O[C@@H]2C[C@@]3(C)[C@H](O)CCC(=C)[C@@H]3C[C@H]12 | -4.65%

Row | SMILES | growth inhibition
21 | OC1C(SCc2ccccc2)OCC2OC3(CCCCC3)OC21 (stereo not given) | -5.1%
22 | ONC(CC(O)(NO)NO)c1ccccc1 (stereo not given) | -32.7%
23 | C=CCCCC1CCCNC1=S (stereo not given) | 8.3%
24 | C[C@@]1([N+](=O)[O-])CC2CCC1C2 (stereo not given in full) | -3.9%
25 | CN1CCN(C(=S)N(C)C(=O)c2ccco2)CC1 | -37.8%
26 | CC1(C)SC(c2ccccc2)SC(c2ccccc2)S1 (stereo not given) | 13.7%
27 | CCCCCCCC[Si](c1ccccc1)(c1ccccc1)c1ccccc1 | 3.15%
28 | C/C(CC1=CCCCC1)=N\NC(N)=O | -18.4%
29 | CC(=O)Oc1cc(OC(C)=O)c2c(OC(C)=O)c3c(OC(C)=O)cc(C)cc3cc2c1 | 40.5%
30 | COCC(C)OC(=O)COc1ccccc1 (stereo not given) | 1.05%
31 | O=C(Nc1ccc(Br)cc1)C(Br)C(Br)c1ccccc1 (stereo not given) | 98% (active)
32 | O=C(O)c1ccccc1C(=O)Nc1ccc(S(=O)(=O)Nc2nccs2)cc1 | -22.6% and -6.05%
33 | CC(C)=CC(=O)O | 3.2%
34 | CCOC(=O)C1=C(O)c2ccccc2C(=O)C1=O | 7.35%
35 | Nc1nnc2nc(C3(c4nc5nnc(N)n5[nH]c4=O)CCCC3=O)c(=O)[nH]n12 | 13.4%
36 | O=C(OCc1ccccc1)C1CCN1C(c1ccccc1)c1ccccc1 (stereo not given) | 7.85%
37 | CC(C)CC1N=C(NN=C(CCl)CCl)OP1(=O)NCCCCCCNP1(=O)OC(NN=C(CCl)CCl)=NC1CC(C)C (stereo not given) | 13.4%
38 | CC(Oc1c(Cl)cc(Cl)cc1Cl)C(=O)O (stereo not given) | -13.7%
39 | ClC1c2cccc3cccc(c23)C1Cl (stereo not given) | 6.95%
40 | CC(C)CCOC(=O)C(O)c1ccccc1 (stereo not given) | 15.6%
